This is part of a sample that, as a whole, favours compounds with a hit. Of some 79,000 tested, about 15% had one in any assay. Rule as the data show it: active = growth inhibition above about 70%; inactive = the rest.
Legend:
[1] = NCI Yeast Anticancer Drug Screen. Data for the rad50 strain (AID 155);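 also: 0% = growth of vehicle-only cultures of the same strain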; settings: S. cerevisiae rad50 strain growth inhibition; at 50.0 µM; active compounds read high
In short: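 A DNA repair-deficient yeast mutant serves as the test organism; compound-induced growth inhibition is calculated against vehicle-treated cells.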

[2] = NCI Yeast Anticancer Drug Screen. Data for the mec2-1 strain (AID 157); settings: S. cerevisiae mec2-1 strain, at 50.0 µM, active compounds read high
In short: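 Using mec2-1 yeast: add compound, measure growth, express inhibition versus vehicle-treated cultures.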

[3] = NCI Yeast Anticancer Drug Screen. Data for the sgs1 mgt1 strain (AID 161);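 also: 0% = growth of cultures given vehicle only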; settings: S. cerevisiae sgs1 mgt1 strain, at 50.0 µM, active compounds read high
In short: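 Growth of a repair-deficient yeast mutant was monitored after compound treatment and expressed as inhibition relative to vehicle-treated cultures.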

[4] = NCI Yeast Anticancer Drug Screen. Data for the cln2 rad14 strain (AID 165);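 also: 0% = growth equal to vehicle treated cultures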; settings: S. cerevisiae cln2 rad14 strain, at 50.0 µM, active compounds read high
In short: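 Yeast strain cln2 rad14, bearing defects in cell cycle control and DNA repair, serves as the test system; values reflect growth inhibition compared with vehicle.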

[5] = NCI Yeast Anticancer Drug Screen. Data for the bub3 strain (AID 167); settings: S. cerevisiae bub3 mutant strain, at 50.0 µM, active compounds read high
In short: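 Inhibition values come from growth of compound-treated mutant yeast normalised to vehicle-treated controls.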

[6] = NCI Yeast Anticancer Drug Screen. Data for the mlh1 rad18 strain (AID 175); settings: S. cerevisiae mlh1 rad18 strain growth inhibition; at 50.0 µM; active compounds read high
In short: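 Steps: expose repair-defective yeast to compound; measure growth; express inhibition against vehicle-treated controls.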

Measured: growth inhibition

CCOC(=O)C(=CC(C)(C)C)C(=O)OCC
inactive: [1] 3.9% | [2] 19.1% | [3] 2.8% | [4] 14.8% | [5] 21.1% | [6] 10%

O=C1c2ccccc2C2NCCCN12 (stereo not given)
inactive: [1] -2.55% | [2] -12.3% | [3] -0.4% | [4] -5.65% | [5] -3.55% | [6] 0.9%

CCOc1ccc(/C=C/c2ccc3ccccc3[n+]2C)cc1OCC
inactive: [1] 16.1% | [2] 9% | [3] -5.3% | [4] -14% | [5] -1.35% | [6] 19.7%

CSc1nc2ncnc(NCc3ccc(Cl)cc3)c2[nH]1
inactive: [1] -11% | [2] -4.35% | [3] -4.1% | [4] -43.3% | [5] -7.45% | [6] -35.7%

CC12CCC[C@@](C)(C(=O)OC3OC(CO)C(O)C(O)C3O)[C@H]1CCC13CC4CC(OC4(CO)[C@H]1O)[C@@H]23 (stereo not given in full)
inactive: [1] -8.45% | [2] -26.1% | [3] -20.9% | [4] -18.8% | [5] -20.7% | [6] -17.9%

Fc1ccc(-c2cc(-c3cc(-c4ccc(F)cc4)n[nH]3)[nH]n2)cc1
inactive: [1] 20.6% | [2] 9.2% | [3] 25.9% | [4] 6.6% | [5] 9.4% | [6] 32.1%

[O-]/[N+](=C\c1ccccc1)[C@H](COCc1ccccc1)c1ccccc1
inactive: [1] -21.8% | [2] -17.1% | [3] -23.8% | [4] -13.5% | [5] -2.75% | [6] -5.5%

CCCN=C1NS(=O)(=O)c2ccccc21
inactive: [1] 8.35% | [2] -14.8% | [3] -15.3% | [4] -11.8% | [5] -7.55% | [6] -7.7%

Cc1ccc(NC(=O)c2cc(S(=O)(=O)n3cc[nH]c3=O)c(S)cc2Cl)cc1
inactive: [1] 14.5% | [2] -5.85% | [3] 23.9% | [4] 8.65% | [5] -4.75% | [6] 34%

CC1(C(Cl)Cl)C=CC(=O)c2ccccc21 (stereo not given)
inactive: [1] 37% | [2] 35.6% | [3] 21.4% | [4] 15.3% | [5] 12.3% | [6] 4.9%

Cc1ncc2c(n1)NC(=O)NC2
inactive: [1] 17.1% | [2] 13.5% | [3] -16.6% | [4] 0.9% | [5] -23.1% | [6] -13.9%

CC1=C/C(=C(/c2cccc(S(=O)(=O)O)c2)c2cc(C)c(O)c(C(=O)O)c2)C=C(C(=O)O)C1=O
inactive: [1] 4.4% | [2] -21.8% | [3] -3.7% | [4] 25.2% | [5] -3.7% | [6] 9.05%

COc1ccc(C2(C)OCCC(C)O2)cc1 (stereo not given)
inactive: [1] -0.25% | [2] -18.1% | [3] 0.1% | [4] -24.1% | [5] -5.2% | [6] 10.6%

Cc1ccc(S(=O)(=O)OCC2CCC(COS(=O)(=O)c3ccc(C)cc3)O2)cc1 (stereo not given)
inactive: [1] -4.9% | [2] -14.4% | [3] -4.85% | [4] 10.7% | [5] -0.35% | [6] -6.9%

O=C1CC(c2ccccc2)S(=O)c2ccccc2N1 (stereo not given)
inactive: [1] -7.5% | [2] 5.25% | [3] -9.9% | [4] 26.8% | [5] 11.6% | [6] -1.25%

Nc1ccccc1NC1CCN(Cc2ccccc2)CC1
inactive: [1] 27.2% | [2] -3.35% | [3] 25.8% | [4] 33.5% | [5] 22.9% | [6] 19.1%

C/C(=N\NC(N)=S)C(CN(CC(C)C)CC(C)C)C(=O)Nc1ccc(C)cc1C (stereo not given)
inactive: [1] -18.7% | [2] 6.4% | [3] -7.15% | [4] 16% | [5] -1.15% | [6] -2.75%

O=P(O)(O)c1ccc2c(c1)OCCOCCOCCOCCO2
inactive: [1] -41.9% | [2] -10.9% | [3] -29.5% | [4] -21.9% | [5] -24.4% | [6] -14.8%

CNC(=O)C(C)NC(=O)C(Cc1ccccc1)NC(=O)OC(C)(C)C (stereo not given)
inactive: [1] -10.2% | [2] -57.7% | [3] -16.2% | [4] -28.8% | [5] -19.2% | [6] 1.05%

C=C1C(=O)OC2CC(C)C(C(CC(C)=O)OC(C)=O)=CCC12 (stereo not given)
inactive: [1] 0.6% | [2] 5.1% | [3] 3.6% | [4] 6.8% | [5] 6.1% | [6] -53.7%

Reference: PubChem BioAssay (NCI)
